# According to PubChem BioAssay (NCATS):
# Values joined by “and” are separate entries in the source; they are usually repeats but may differ in a detail not shown here. Equal entries are not always repeated. Values without a mark were called inactive. Records with an inconclusive call do not appear. A call without a number means that no potency is given here. Active and inactive are the calls of the source. Unless noted, calls follow the shape of the dose curve; as a rule, active = well fitted curve in the direction sought with a large enough effect; inconclusive = small, poorly fitted or top-dose-only effect, or another doubt; inactive = no such curve, though single readings can be large; an effect the other way counts as inactive or inconclusive.
# Tests used:
# [1] = Cellular Toxicity (caspase-3) H-4-II-E (AID 663);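 also: cells exposed to compound for 16 hr before readout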
# How it was run: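 Caspase 3/7 activation measured in H-4-II-E cells in complete culture medium after 16 hr treatment at 37 °C, using luciferase-coupled substrate readout; AC50 values come from Hill-equation fits of normalized concentration-response data.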
# [2] = Cellular Toxicity (caspase-3) N2a (AID 665); settings: N2a cells, luminescence, normalized: DMSO 0%, 10 µM staurosporine 100%; at 92.2 µM (top of the series);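 also: compound exposure lasted 16 h at 37 °C before readout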
# How it was run: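 Caspase-3/7 activation measured as luminescence from Caspase-Glo reagent (1 h, room temperature) after 16 h compound exposure of mouse N2a cells. AC50 values from Hill-equation concentration-response, scaled between DMSO and 10 uM staurosporine.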
# [3] = Cell Viability - LYMP1-002 - Assay at 16 hr (AID 948)
# How it was run: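 Acute cytotoxicity is scored as a concentration-dependent fall in intracellular ATP in a human lymphoblastoid line (LYMP1-002) after 16 hr compound exposure at 37 C, measured by luciferase luminescence.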
# [4] = MultiTox-Fluor Cytotoxicity Assay - LYMP1-002 - Live Cells (AID 955)
# How it was run: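 After 16 h compound exposure at 37 C, live LYMP1-002 lymphoblastoid cells (2500/well) were quantified by cleavage of cell-permeant GF-AFC substrate, read at 405/510 nm after 60 min. Concentration-response fitted with Hill equation for AC50.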
# [5] = MultiTox-Fluor Cytotoxicity Assay - LYMP1-003 - Dead Cells (AID 961); also: nearly all actives have a fitted effect of over 70% in size
# How it was run: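 LYMP1-003 lymphoblastoid, 2500 cells/well, 5 hr settle then 16 hr cpd at 37 C; MultiTox-Fluor reagent 60 min RT; Ex/Em 485/520 dead-cell signal; norm. DMSO = 0%, 15 uM tetraoctylammonium bromide = 100%; Hill AC50.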
# [6] = MultiTox-Fluor Cytotoxicity Assay - LYMP1-003 - Live Cells (AID 962);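 also: cytotoxic hits lower the live-cell protease signal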
# How it was run: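 Live-cell protease activity (GF-AFC substrate, 405/510 nm, 60 min at room temperature) after 16 h, 37 C compound exposure of human lymphoblastoid LYMP1-003 cells; concentration-response fitted to the Hill equation for AC50.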
# [7] = Cell Viability - LYMP2-003 (AID 965);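 also: cells exposed to compounds for 24 h before reading; nearly all actives have a fitted effect of over 50% in size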
# How it was run: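 Acute cytotoxicity is scored as a concentration-dependent drop in intracellular ATP, measured by luciferase luminescence in human lymphoblastoid cells treated for 24 hours at 37 C. AC50 values derive from Hill-equation modelling.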
# [8] = Cell Viability - LYMP2-015 (AID 971); also: nearly all actives have a fitted effect of over 55% in size
# How it was run: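 Cytotoxicity readout: decrease in intracellular ATP (CellTiter-Glo luminescence) in 2500 LYMP2-015 lymphoblastoid cells/well after 24 h compound exposure at 37 C. Concentration-response data fitted with the standard Hill equation to give AC50.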
# [9] = Cell Viability - LYMP2-025 (AID 976)
# How it was run: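 Cytotoxicity read as loss of intracellular ATP (luciferase luminescence) after 24 h compound treatment at 37 C. Uses LYMP2-025 lymphoblastoid cells in 1536-well format; Hill-equation modelling gives AC50; tetraoctylammonium bromide as positive control.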
# [10] = Cell Viability - LYMP2-006 (AID 978);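 also: cells exposed to compound for 24 hours; nearly all actives have a fitted effect of over 60% in size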
# How it was run: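 Concentration-dependent loss of intracellular ATP in a human lymphoblastoid line after 24 hr treatment at 37 C was measured by CellTiter-Glo luminescence, with AC50 values obtained from standard Hill-equation modelling.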
# [11] = Cell Viability - LYMP2-007 (AID 979);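 also: cells exposed to compound for 24 h before reading; nearly all actives have a fitted effect of over 60% in size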
# How it was run: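 AC50 values come from Hill-equation fits of luminescent intracellular ATP (CellTiter-Glo, 30 min, room temperature) following 24 h compound exposure at 37 C. Cells: LYMP2-007 lymphoblastoid line, 2500 per well, in complete culture medium.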
# [12] = Cell Viability - LYMP2-008 (AID 980); also: nearly all actives have a fitted effect of over 60% in size
# How it was run: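 Cytotoxicity determined from ATP-dependent luciferase luminescence (CellTiter-Glo) following 24 h compound exposure of human lymphoblastoid LYMP2-008 cells at 37 C. Concentration-response data fitted to the Hill equation to give AC50.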
# [13] = Cell Viability - LYMP2-026 (AID 989); also: nearly all actives have a fitted effect of over 50% in size
# How it was run: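 Cytotoxicity read as ATP-dependent luminescence (CellTiter-Glo, 30 min room temperature) after 24 h compound treatment at 37 C. LYMP2-026 lymphoblastoid line seeded at 2500 cells/well; AC50 derived by standard Hill equation.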
# [14] = Cell Viability - LYMP1-002 - Assay at 24 hr (AID 993)
# How it was run: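 qHTS cytotoxicity at 24 h: CellTiter-Glo ATP luminescence in lymphoblastoid line LYMP1-002 incubated with compound at 37 °C. Concentration-response modeled with the Hill equation for AC50; tetraoctylammonium bromide served as positive control.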
# [15] = Cell Viability - LYMP1-002 - Assay at 40 hr (AID 994); also: nearly all actives have a fitted effect of over 60% in size
# How it was run: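 Cytotoxicity was read as loss of cellular ATP (CellTiter-Glo luminescence) after 40 hr compound exposure at 37 C of 2500 LYMP1-002 lymphoblastoid cells per well. Concentration-response data were fitted with the standard Hill equation to give AC50.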
# [16] = target: Voltage-gated inwardly rectifying potassium channel KCNH2 (Homo sapiens) (UniProt Q12809); assay: qHTS Assay for Small Molecule Inhibitors of the Human hERG Channel Activity (AID 588834);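 also: lower thallium flux fluorescence means stronger hERG block; nearly all actives have a fitted effect of over 50% in size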; also: potency is read from the fitted curve at half-maximal effect
# Sequence of Voltage-gated inwardly rectifying potassium channel KCNH2 (Homo sapiens) (Q12809 whole entry, looked up): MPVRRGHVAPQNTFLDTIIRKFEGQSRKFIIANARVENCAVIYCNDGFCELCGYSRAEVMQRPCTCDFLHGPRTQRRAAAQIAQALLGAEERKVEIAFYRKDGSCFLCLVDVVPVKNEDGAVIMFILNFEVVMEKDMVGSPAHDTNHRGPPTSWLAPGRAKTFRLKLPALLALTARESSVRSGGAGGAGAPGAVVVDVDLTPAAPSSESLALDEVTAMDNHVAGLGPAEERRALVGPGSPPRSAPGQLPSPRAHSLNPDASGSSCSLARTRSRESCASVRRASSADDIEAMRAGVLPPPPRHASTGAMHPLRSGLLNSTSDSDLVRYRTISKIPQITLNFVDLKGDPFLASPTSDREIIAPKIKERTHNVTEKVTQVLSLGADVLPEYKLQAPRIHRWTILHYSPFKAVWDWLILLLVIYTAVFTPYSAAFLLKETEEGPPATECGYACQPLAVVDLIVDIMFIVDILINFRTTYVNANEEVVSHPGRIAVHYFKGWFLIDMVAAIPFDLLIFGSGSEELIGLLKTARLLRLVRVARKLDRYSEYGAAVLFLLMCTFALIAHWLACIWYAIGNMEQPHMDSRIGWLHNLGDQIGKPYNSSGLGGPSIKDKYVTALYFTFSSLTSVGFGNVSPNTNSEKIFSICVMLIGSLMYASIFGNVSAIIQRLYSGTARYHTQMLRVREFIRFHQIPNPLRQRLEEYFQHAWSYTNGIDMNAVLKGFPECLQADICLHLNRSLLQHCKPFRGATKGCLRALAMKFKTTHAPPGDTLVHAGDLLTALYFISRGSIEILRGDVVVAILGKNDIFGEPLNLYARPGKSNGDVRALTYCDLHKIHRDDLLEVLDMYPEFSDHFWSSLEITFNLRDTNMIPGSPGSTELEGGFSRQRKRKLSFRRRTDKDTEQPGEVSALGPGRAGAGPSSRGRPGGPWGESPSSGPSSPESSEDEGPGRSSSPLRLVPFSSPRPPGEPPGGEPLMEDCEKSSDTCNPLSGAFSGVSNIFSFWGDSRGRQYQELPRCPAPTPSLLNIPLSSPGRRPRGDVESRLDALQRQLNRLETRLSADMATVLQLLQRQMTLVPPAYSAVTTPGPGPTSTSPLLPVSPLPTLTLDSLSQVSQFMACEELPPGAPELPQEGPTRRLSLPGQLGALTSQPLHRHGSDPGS
# How it was run: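 Cells were infected with hERG-BacMam virus for 4 hrs at room temperature, grown overnight, then seeded at 2000/well. After dye loading and roughly 10 min compound treatment, thallium influx was triggered and fluorescence recorded.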
# [17] = qHTS assay for small molecule agonists of the antioxidant response element (ARE) signaling pathway measured by Nrf2-dependant transcriptional activity (AID 720636; active = well fitted curve in the direction sought with a large enough effect in the repeat runs; an effect the other way counts as inactive or inconclusive)
# How it was run: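 Nrf2-dependent transcription read as ONE-Glo luciferase signal from ARE-luc HepG2 reporter cells after 16 hr compound treatment at 37 C, 5% CO2, in assay medium with 1% dialyzed FBS.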
# [18] = qHTS assay for small molecule agonists of the antioxidant response element (ARE) signaling pathway measured by Nrf2-dependant transcriptional activity - cell viability counter screen (AID 720653; active = well fitted curve in the direction sought with a large enough effect in the repeat runs; an effect the other way counts as inactive or inconclusive); settings: ARE-bla HepG2 viability, CellTiter-Glo ATP luminescence, 16 h; stronger effect = lower value
# How it was run: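 ARE-bla HepG2 cells (2,000/well) rested 5 hrs at 37C/5% CO2, then exposed to compounds in DMSO for 16 hrs. Viability was read in the same wells as intracellular ATP by luminescence, 30 min at room temperature after reagent addition.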
# [19] = qHTS assay for cell viability of the p53RE-bla HCT-116 cell line (AID 743292); also: nearly all actives have a fitted effect of over 55% in size
# How it was run: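 ATP-based luminescent viability (CellTiter-Glo, 30 min RT) after 16 h compound treatment at 37 C of p53RE-bla HCT-116 cells, seeded at 4,000 cells/well and rested 5 h before dosing.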
# [20] = Cell Viability - N2a (AID 540); settings: N2a mouse neuroblastoma cell viability; at 92.2 µM (top of the series); also: nearly all actives have a fitted effect of over 45% in size
# How it was run: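 CellTiter-Glo ATP luminescence, read 20 min after reagent at room temperature, reported viability following 40 h compound treatment at 37 °C. N2a mouse neuroblastoma cells seeded 1500/well; Hill equation gave AC50.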
SMILES,outcome [1],caspase-3 activation [2],Potency [3],outcome [4],Potency [5],Potency [6],Potency [7],Potency [8],Potency [9],Potency [10],Potency [11],Potency [12],Potency [13],Potency [14],Potency [15],Potency [16],outcome [17],max response [18],Potency [19],"activity change, negative = cytotoxicity [20]"
CCOP(=S)(OCC)Oc1ccc([N+](=O)[O-])cc1,inactive,-4.19% and -4.51%,inactive,inactive,inactive,inactive,inactive,inactive,inactive,inactive,inactive,inactive,inactive,inactive,inactive,35.5 µM (active),inactive,-2.59% and 6.4% and 13.8%,inactive,
Cc1ccc(O)c(C)c1,inactive,3.54%,inactive,inactive,inactive,inactive,inactive,inactive,inactive,inactive,inactive,inactive,inactive,inactive,inactive,inactive,inactive,-4.5% and -1.52%,inactive,1.99%
CCCCCCCC(=O)Cl,inactive,-0.621%,inactive,inactive,inactive,inactive,inactive,inactive,inactive,inactive,inactive,inactive,inactive,inactive,inactive,inactive,inactive,7.34%,inactive,1.92%
ClC(Cl)=C(Cl)Cl,inactive,0.443% and 1.4%,inactive,inactive,inactive,inactive,inactive,inactive,inactive,inactive,inactive,inactive,inactive,inactive,inactive,inactive,inactive,5.48% and 2.15%,inactive,-8.38% and -0.61%
BrCCBr,inactive,-3.9%,inactive,inactive,inactive,inactive,inactive,inactive,inactive,inactive,inactive,inactive,inactive,inactive,inactive,inactive,inactive,2.36% and -0.33%,inactive,-0.148%
C[N+](C)(C)Cc1ccccc1,inactive,-0.692%,inactive,inactive,inactive,inactive,inactive,inactive,inactive,inactive,inactive,inactive,inactive,inactive,inactive,inactive,inactive,-0.49% and -11.3%,inactive,-22%
O=C(Cl)C(Cl)(Cl)Cl,inactive,0.525%,inactive,inactive,inactive,inactive,inactive,inactive,inactive,inactive,inactive,inactive,inactive,inactive,inactive,inactive,inactive,-1.42%,inactive,4.93%
ClC(Cl)(Cl)c1ccccc1,inactive,-0.73% and -1.88%,inactive,inactive,inactive,inactive,inactive,inactive,inactive,inactive,inactive,inactive,inactive,inactive,inactive,inactive,inactive,-1.54% and 10.3%,inactive,2.93% and 2.42%
